# In PubChem BioAssay AID720616 (Broad Institute, 2013):
# Results with a measured potency or affinity are listed apart. The source made the active and inactive calls.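 How the source made its calls: active means ATP viability loss whose half-effect dose is at most twice the top dose, in all three treatment times; inconclusive means calls differ between the treatment times; inactive means inactive at every treatment time.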
# Experiment: U-251 glioblastoma cell viability loss, late-stage follow-up, mechanism study for HRAS target identification, CellTiter-Glo ATP luminescence, several timepoints, dry powder (AID 720616)
# Settings: U-251 glioblastoma viability; series mostly up to 35 µM; activity change, negative = viability loss: at the top concentration
row,SMILES,"activity change, negative = viability loss"
1,CCC(=O)N(c1ccc(OC)c(Cl)c1)C(C(=O)NCCc1ccccc1)c1cccs1 (stereo not drawn),-7.26% (inactive)
2,Cc1onc(C(=O)N2CCN(C(c3ccncc3)c3ccncc3)CC2)c1[N+](=O)[O-],1.54% (inactive)
3,Cc1onc(C(=O)N2CCN(C(c3ccc(Cl)cc3)c3ccc(Cl)cc3)CC2)c1[N+](=O)[O-],-27.1% (inactive)
